Assay [1] is described as follows: qHTS profiling of the MIPE4 collection as inhibitors of Plasmodium falciparum (3D7) proliferation (AID 743344).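 Note: scaled between DMSO vehicle wells and 0.29 µM artemisinin as full inhibition.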 To be noted: P. falciparum 3D7 in erythrocytes, SYBR Green DNA fluorescence, 72 h; at 28.5 µM unless noted. An outline of the steps:
(§1)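 Parasite DNA was quantified by SYBR Green I fluorescence (ex 485, em 535 nm) after overnight lysis in saponin/Triton buffer at room temperature. Cultures at 0.3% parasitemia and 2.5% hematocrit were first exposed to compound for 72 h at 37 C; signals were normalised to artemisinin (0.29 uM) and vehicle wells.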

A short description of assay [2]: qHTS profiling of the MIPE4 collection as inhibitors of Plasmodium falciparum (DD2) proliferation (AID 743345). Conditions: P. falciparum Dd2 in erythrocytes, SYBR Green DNA, 72 h; at 28.5 µM unless noted. In outline: as §1
Assay [3] in a line: qHTS profiling of the MIPE4 collection as inhibitors of Plasmodium falciparum (DD2) proliferation (Rep 2) (AID 743346). Conditions: P. falciparum Dd2 in erythrocytes, SYBR Green DNA, 72 h; at 28.5 µM unless noted. An outline of the steps: as §1
For orientation: In qHTS, concentration-response curves come from the screen itself.

A short description of assay [4]: High-throughput drug toxicity screening in the BPDCN cell line Gen2.2 (AID 1224824).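 Note: cells exposed to compounds for 48 h before reading.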 Conditions: Gen2.2 BPDCN cells; at 45.8 µM (top of the series) unless noted. An outline of the steps:
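Gen2.2 cells (500/well) in phenol red-free RPMI with 10% FBS were exposed to compounds for 48 h at 37 °C, 5% CO2. Viability was read by CellTiter-Glo luminescence and normalized to DMSO (100%) and 9.2 uM bortezomib (0%).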

Assay [5] in a line: High-throughput drug toxicity screening in the BPDCN cell line Cal-1 (AID 1224825). To be noted: Cal-1 BPDCN cell viability, qHTS; at 45.8 µM (top of the series) unless noted. In outline: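 Percent activity derived from CellTiter-Glo luminescence, scaling DMSO to 100% and 9.2 uM final bortezomib to 0%. BPDCN Cal-1 cells (500/well, RPMI plus 10% FBS) incubated with compounds 48 hours at 37C before reading.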

Assay [6] is described as follows: qHTS assay for measurement of the activity of small molecule inhibitors on Zika virus induced Caspase-3 activity in human iPSC derived neural progenitor cells (hNPCs) (AID 1224857; active = well fitted curve in the direction sought with a large enough effect; an effect the other way counts as inactive or inconclusive; note: % of control where 0% means no effect; nearly all actives have a fitted effect of over 65% in size). An outline of the steps:
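After overnight (16–20 h) culture at 350 cells/well, hNPCs get compound, then ZIKV 2 FFU/cell one hour later. Six hours on, Caspase-Glo 3/7 is added and luminescence measured.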

Assay [7] in a line: qHTS assay for measurement of the activity of small molecule inhibitors on Zika virus induced Caspase-3 activity in human astrocytoma cells (AID 1224859; active = well fitted curve in the direction sought with a large enough effect; an effect the other way counts as inactive or inconclusive;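 note: plate controls were ZIKV-infected untreated cells for no effect and uninfected cells for full effect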). An outline of the steps:
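Inhibition of Zika-induced caspase-3/7 activity: SNB-19 cells, 1 h compound pretreatment, ZIKV 2 FFU/cell for 6 h at 37 C, Caspase-Glo luminescence read-out.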

A short description of assay [8]: qHTS profiling of the MIPE4 collection as inhibitors of Plasmodium falciparum (HB3) proliferation (AID 743347).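 Note: plate controls were DMSO vehicle wells for no effect and artemisinin wells for full effect.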 Conditions: P. falciparum HB3 in erythrocytes, SYBR Green DNA, 72 h; at 28.5 µM unless noted. An outline of the steps:
as §1

Assay [9] in a line: qHTS profiling for inhibitors of Plasmodium falciparum (3D7) proliferation (AID 743322).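 Note: infected erythrocytes exposed to compound for 72 h before lysis; 100% = DMSO vehicle wells and 0% = 0.29 µM artemisinin.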 Conditions: P. falciparum 3D7 proliferation; at 28.7 µM (top of the series). An outline of the steps:
as §1

The nature of assay [10]: qHTS profiling for inhibitors of Plasmodium falciparum (DD2) proliferation (AID 743323). Conditions: lower = more inhibition; at 28.7 µM (top of the series). In outline:
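Parasite DNA quantified by SYBR Green fluorescence (ex 485, em 535 nm) after saponin/Triton lysis and overnight dark incubation. Cultures: 0.3% parasitemia, 2.5% hematocrit, 72 h, 37 C; data scaled between DMSO and 0.29 uM artemisinin.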

Assay [11] is described as follows: qHTS profiling for inhibitors of Plasmodium falciparum (HB3) proliferation (AID 743324; active = well fitted curve in the direction sought with a large enough effect; an effect the other way counts as inactive or inconclusive;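 note: 100% = DMSO vehicle wells and 0% = artemisinin-treated control wells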). To be noted: Plasmodium falciparum HB3 blood-stage proliferation; at 28.7 µM (top of the series). An outline of the steps: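 SYBR Green fluorescence (485 ex/535 em) of lysed cultures, incubated overnight at room temperature in the dark, quantifies parasite DNA. Infected erythrocytes at 0.3% parasitemia and 2.5% hematocrit were exposed 72 h; values normalized to DMSO and 0.29 uM artemisinin controls.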

Molecules are shown by their SMILES. Values joined by “and” are separate entries in the source; they are usually repeats but may differ in a detail not shown here. Identical values can stand only once. Records with an inconclusive call do not appear. Active and inactive are the calls of the source. Unless noted, the rule behind the calls is not given here.

`CNC(=O)c1ccc(-c2cnc3ncc(Cc4ccc5ncccc5c4)n3n2)cc1F` displayed a parasite growth, % of DMSO control in assay [1] of 19.3%. The same compound yielded a parasite growth remaining, % of DMSO control (lower = more inhibition) in assay [2] of 41.8%. The parasite growth, % of control (lower = inhibition) in assay [3] was 37.1%. The cell viability, % of control (lower = more cytotoxic) in [4] stood at 48.9%. The viability (% of control) in assay [5] was determined as 92.3%. The Potency entry in [6] and in assay [7] was “inactive” throughout.
Compound `COc1cccc2c(NCc3ccccc3)nc(-n3c(N)nc4ccccc43)nc12` yielded a parasite growth, % of DMSO control in assay [1] of 5.92%. Also, in [2], the parasite growth remaining, % of DMSO control (lower = more inhibition) is 5.67%. For the same compound, the cell viability, % of control (lower = more cytotoxic) in [4] stood at 3.5%. Moreover, the viability (% of control) in assay [5] stood at 2.1%. The Potency entry in assay [6] and in assay [7] was “inactive” throughout.
As for `CC(O)C1C(=O)N2C(C(=O)O)=C(SC3CNC(C(=O)N(C)C)C3)C(C)C12` (stereo unspecified), in [1], the parasite growth, % of DMSO control worked out at 87.4%. For the same compound, the parasite growth remaining, % of DMSO control (lower = more inhibition) in assay [2] was 93.4%. For the same compound, in [3], the parasite growth, % of control (lower = inhibition) is 82.6%. The compound also returned a growth, % of control in assay [8] of 75.4%. Also, in assay [4], the cell viability, % of control (lower = more cytotoxic) was 120%. This compound yielded a viability (% of control) in assay [5] of 98.9%. Also, the Potency result in [6] and in assay [7] was “inactive” each time.
For the compound `Cn1cncc1[C@@](N)(c1ccc(Cl)cc1)c1ccc2c(c1)c(-c1cccc(Cl)c1)cc(=O)n2C`, the remaining parasite growth % (stronger effect = lower value) in assay [9] was -0.555%. In [10], this compound returned an activity, percent of control of 5.8%. The remaining proliferation (% of control), lower = more inhibition in assay [11] was 1.12%. Moreover, the parasite growth, % of DMSO control in [1] was determined as 6.1%. Further, in [3], the parasite growth, % of control (lower = inhibition) amounted to 20.3%. Moreover, the growth, % of control in assay [8] stood at 5%. Besides, the cell viability, % of control (lower = more cytotoxic) in assay [4] is 3.19%. Besides, in [5], the viability (% of control) turned out to be 2.26%. In addition, the Potency result in assay [6] and in assay [7] was “inactive” throughout.
Take `COC(=O)Nc1ccc(-c2nc(N3CCOCC3)c3cnn(C4CCN(Cc5cccnc5)CC4)c3n2)cc1`: in assay [1], the parasite growth, % of DMSO control was determined as 5.62%. This compound also displayed a parasite growth remaining, % of DMSO control (lower = more inhibition) in assay [2] of 7.48%. For the same compound, in assay [3], the parasite growth, % of control (lower = inhibition) was found to be 9.27%. In [8], this compound had a growth, % of control of 4.59%. Also, the cell viability, % of control (lower = more cytotoxic) in [4] is 4.27%. This compound also came in with a viability (% of control) in assay [5] of 3.04%. Further, the Potency entry in assay [6] and in [7] was “inactive” each time.
As for `OCCCNc1cc(-c2ccnc(Nc3cccc(Cl)c3)n2)ccn1`, the parasite growth, % of DMSO control in assay [1] is 5.7%. For the same compound, the parasite growth remaining, % of DMSO control (lower = more inhibition) in assay [2] is 10.1%. Besides, in [3], the parasite growth, % of control (lower = inhibition) amounted to 19.1%. Also, the cell viability, % of control (lower = more cytotoxic) in assay [4] was determined as 4.08%. In assay [5], this compound gave a viability (% of control) of 2.53%. The Potency result in assay [6] and in assay [7] was “inactive” throughout.
For `CC=CC1=C(C(=O)O)N2C(=O)[C@H](NC(=O)[C@H](N)c3ccc(O)cc3)[C@@H]2SC1`, the parasite growth, % of DMSO control in [1] was 99.8%. Moreover, the parasite growth remaining, % of DMSO control (lower = more inhibition) in assay [2] came to 99.9%. In addition, in assay [3], the parasite growth, % of control (lower = inhibition) was found to be 99.4%. For the same compound, the cell viability, % of control (lower = more cytotoxic) in assay [4] is 52.6%. In assay [5], this compound registered a viability (% of control) of 89.2%. For the same compound, the Potency entry in assay [6] and in assay [7] was “inactive” throughout.
`Nc1ncnc2c1c(-c1cccc(OCc3ccccc3)c1)cn2C1CC(CN2CCCC2)C1` (stereo unspecified) returned a parasite growth, % of DMSO control in [1] of 5.35%. The parasite growth remaining, % of DMSO control (lower = more inhibition) in assay [2] came to 7.32%. Also, the parasite growth, % of control (lower = inhibition) in assay [3] is 9.07%. This compound registered a growth, % of control in assay [8] of 8.63%. The cell viability, % of control (lower = more cytotoxic) in assay [4] came out at 5.16%. Further, in assay [5], the viability (% of control) worked out at 1.43%. The Potency result in assay [6] and in [7] was “inactive” each time.
In turn, `COc1c(OCCCN2CCOCC2)ccc2c3n(c(=NC(=O)c4cnc(N)nc4)nc12)CCN3` displayed a parasite growth, % of DMSO control in assay [1] of 7.6% [at 9.64 µM]. This compound displayed a parasite growth remaining, % of DMSO control (lower = more inhibition) in assay [2] of 12% [at 9.64 µM]. Moreover, in assay [3], the parasite growth, % of control (lower = inhibition) was 16.8% [at 9.64 µM]. This compound also showed a growth, % of control in assay [8] of 3.45% [at 9.64 µM]. For the same compound, the cell viability, % of control (lower = more cytotoxic) in [4] was 37.7% [at 23.2 µM]. For the same compound, the viability (% of control) in assay [5] was found to be 69.2% [at 23.2 µM]. Further, the Potency entry in [6] and in [7] was “inactive” throughout.
With `CC(C)[C@H](C(=O)Nc1ccc(C(=O)NO)cc1)c1ccccc1`, the remaining parasite growth % (stronger effect = lower value) in [9] is -0.0537%. Besides, the remaining proliferation (% of control), lower = more inhibition in [11] was 0.544%. Besides, in assay [1], the parasite growth, % of DMSO control turned out to be 5.04%. The compound also registered a parasite growth remaining, % of DMSO control (lower = more inhibition) in assay [2] of 6.95%. Also, the parasite growth, % of control (lower = inhibition) in assay [3] was 12.7%. For the same compound, the growth, % of control in assay [8] is 9.39%. For the same compound, the cell viability, % of control (lower = more cytotoxic) in [4] came to 13.6%. In addition, in assay [5], the viability (% of control) stood at 6.36%. Besides, the Potency entry in [6] and in assay [7] was “inactive” each time.
As for `COc1c(N2C[C@@H]3CCCN[C@H]3C2)c(F)cc2c(=O)c(C(=O)O)cn(C3CC3)c12`, the parasite growth, % of DMSO control in assay [1] was 53.9% and 70.8%. The parasite growth remaining, % of DMSO control (lower = more inhibition) in assay [2] was determined as 76.4%. For the same compound, the parasite growth, % of control (lower = inhibition) in assay [3] is 31.4% and 104%. Besides, the cell viability, % of control (lower = more cytotoxic) in assay [4] worked out at 73.3%. The viability (% of control) in [5] was 71.9%. Besides, the Potency entry in assay [6] and in assay [7] was “inactive” in each case.

Source of the values: PubChem BioAssay (NCATS).
